Test results from PubChem BioAssay AID1159580 (chemical genetic matrix, 2015).
Among all 5,500 compounds or so, about 2,000 (36%) were called active. Not shown: some 18% with an inconclusive outcome. No stated cut-off is given here; in the data, active means normalized growth mostly below about 0.91 (no sharp cut-off); inconclusive means no clear call, values can overlap the other calls; inactive means mostly above about 0.92. Some of the results follow.

Assay: chemical genetic growth profiling, strain panel (AID 1159580);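 further: tested at 20 µM; growth read once vehicle control cultures reached saturation at 30 °C; 1 = growth at the plate median or of vehicle wells; lower values mean less growth of the strain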
Details: S. cerevisiae deletion strains, growth OD

Measured: normalized growth

Cc1ncc([N+](=O)[O-])n1CC(C)O (centres undefined)
inactive: locus YAL021C, strain ccr4, hits give low values 0.954 | locus YAL026C, strain drs2, hits give low values 0.956 | locus YAL030W, strain snc1, hits give low values 0.975 | locus YBL061C, strain skt5, hits give low values 0.974 | locus YBR009C, strain hhf1, hits give low values 0.982 | locus YBR023C, strain chs3, hits give low values 0.995 | locus YBR171W, strain sec66, hits give low values 0.976 | locus YBR231C, strain swc5, hits give low values 0.992 | locus YBR279W, strain paf1, hits give low values 0.995 | locus YCL011C, strain gbp2, hits give low values 0.968 | locus YCL016C, strain dcc1, hits give low values 0.975 | locus YCL061C, strain MRC1, hits give low values 0.924 | locus YCL069W, strain vba3, hits give low values 0.975 | locus YCR088W, strain abp1, hits give low values 0.986 | locus YDL005C, strain med2, hits give low values 0.976 | locus YDL040C, strain nat1, hits give low values 0.978 | locus YDR001C, strain nth1, hits give low values 0.95 | locus YDR069C, strain doa4, hits give low values 0.966 | locus YDR137W, strain rgp1, hits give low values 0.983 | locus YDR159W, strain sac3, hits give low values 0.972 | locus YDR195W, strain ref2 0.989 | locus YDR297W, strain sur2, hits give low values 0.982 | locus YDR334W, strain swr1, hits give low values 0.957 | locus YDR335W, strain msn5, hits give low values 0.982 | locus YDR392W, strain spt3, hits give low values 0.922 | locus YEL003W, strain gim4, hits give low values 0.977 | locus YEL037C, strain rad23, hits give low values 0.983 | locus YEL061C, strain CIN8 (second series), hits give low values 0.964 | locus YER015W, strain faa2, hits give low values 0.988 | locus YER016W, strain bim1, hits give low values 0.983 | locus YER111C, strain swi4, hits give low values 0.978 | locus YER155C, strain BEM2 (second series), hits give low values 0.994 | locus YFR010W, strain ubp6, hits give low values 0.969 | locus YGL167C, strain pmr1, hits give low values 0.981 | locus YGL173C, strain kem1, hits give low values 0.966 | locus YGL227W, strain vid30, hits give low values 0.985 | locus YGL240W, strain doc1, hits give low values 0.995 | locus YGL253W, strain hxk2, hits give low values 0.981 | locus YHR013C, strain ard1, hits give low values 0.948 | locus YHR027C, strain rpn1, hits give low values 0.987 | locus YHR030C, strain SLT2, hits give low values 0.976 | locus YHR079C, strain IRE1, hits give low values 0.979 | locus YHR142W, strain chs7, hits give low values 0.99 | locus YJL092W, strain hpr5, hits give low values 0.961 | locus YJL095W, strain BCK1 (second series), hits give low values 0.984 | locus YJL095W, strain BCK1, hits give low values 0.991 | locus YJL115W, strain asf1, hits give low values 0.982 | locus YJL129C, strain trk1, hits give low values 0.966 | locus YJL154C, strain vps35, hits give low values 0.979 | locus YJL164C, strain tpk1, hits give low values 0.966 | locus YJL166W, strain qcr8, hits give low values 0.996 | locus YJR066W, strain TOR1, hits give low values 0.883 | locus YKL160W, strain elf1, hits give low values 1 | locus YKR026C, strain gcn3, hits give low values 0.984 | locus YKR091W, strain srl3, hits give low values 0.983 | locus YLL001W, strain dnm1, hits give low values 0.988 | locus YLL026W, hits give low values 0.988 | locus YLL041C, strain sdh2, hits give low values 0.982 | locus YLR027C, strain aat2, hits give low values 0.994 | locus YLR113W, strain HOG1, hits give low values 1.01 | locus YLR221C, strain rsa3, hits give low values 0.958 | locus YLR258W, strain gsy2, hits give low values 0.974 | locus YLR262C, strain YPT6 (second series), hits give low values 0.981 | locus YLR320W, strain mms22, hits give low values 0.96 | locus YLR342W, strain FKS1, hits give low values 0.987 | locus YLR357W, strain rsc2, hits give low values 0.959 | locus YLR370C, strain arc18, hits give low values 0.992 | locus YLR384C, strain iki3, hits give low values 0.998 | locus YML120C, strain ndi1, hits give low values 0.967 | locus YMR058W, strain fet3, hits give low values 0.971 | locus YMR125W, strain sto1, hits give low values 0.945 | locus YMR129W, hits give low values 0.965 | locus YMR205C, strain PFK2, hits give low values 0.979 | locus YMR231W, strain pep5, hits give low values 0.972 | locus YNL071W, strain lat1, hits give low values 0.979 | locus YNL183C, strain NPR1, hits give low values 0.891 | locus YNL209W, strain ssb2, hits give low values 0.987 | locus YNL248C, strain rpa49, hits give low values 0.946 | locus YNL322C, strain KRE1 (second series), hits give low values 0.974 | locus YNR049C, strain mso1, hits give low values 0.978 | locus YOR001W, strain rrp6, hits give low values 0.994 | locus YOR070C, strain gyp1, hits give low values 0.985 | locus YOR080W, strain dia2, hits give low values 0.981 | locus YOR083W, strain WHI5, hits give low values 0.997 | locus YOR106W, strain vam3, hits give low values 0.978 | locus YOR231W, strain MKK1, hits give low values 0.991 | locus YOR265W, strain rbl2, hits give low values 0.99 | locus YOR270C, strain vph1, hits give low values 0.97 | locus YOR290C, strain snf2, hits give low values 0.939 | locus YPL051W, strain arl3, hits give low values 1 | locus YPL078C, strain atp4, hits give low values 0.997 | locus YPL106C, strain sse1, hits give low values 0.931 | locus YPL240C, strain hsp82, hits give low values 0.98 | locus YPL256C, strain CLN2, hits give low values 0.965
